From PubChem BioAssay (NCATS) come the findings set out here.

For this assay, the target named is Nucleoprotein (Lymphocytic choriomeningitis virus (strain Armstrong)) (UniProt P09992). Kind of assay: qHTS for Inhibitors of the Functional Ribonucleoprotein Complex (vRNP) of Lymphocytic Choriomeningitis Arenaviruses (LCMV): LCMV Primary Screen - GLuc reporter signal (AID 1347086). Note: nearly all actives have a fitted effect of over 70% in size.

Structures are written as SMILES. Records with an inconclusive call do not appear. Where a call stands in place of a potency, no number is given. Calls of active or inactive are those of the source. Calls come from the whole dose curve.
Potency is the fitted concentration of half-maximal effect.

Nucleoprotein (Lymphocytic choriomeningitis virus (strain Armstrong)), sequence (P09992 whole entry, looked up): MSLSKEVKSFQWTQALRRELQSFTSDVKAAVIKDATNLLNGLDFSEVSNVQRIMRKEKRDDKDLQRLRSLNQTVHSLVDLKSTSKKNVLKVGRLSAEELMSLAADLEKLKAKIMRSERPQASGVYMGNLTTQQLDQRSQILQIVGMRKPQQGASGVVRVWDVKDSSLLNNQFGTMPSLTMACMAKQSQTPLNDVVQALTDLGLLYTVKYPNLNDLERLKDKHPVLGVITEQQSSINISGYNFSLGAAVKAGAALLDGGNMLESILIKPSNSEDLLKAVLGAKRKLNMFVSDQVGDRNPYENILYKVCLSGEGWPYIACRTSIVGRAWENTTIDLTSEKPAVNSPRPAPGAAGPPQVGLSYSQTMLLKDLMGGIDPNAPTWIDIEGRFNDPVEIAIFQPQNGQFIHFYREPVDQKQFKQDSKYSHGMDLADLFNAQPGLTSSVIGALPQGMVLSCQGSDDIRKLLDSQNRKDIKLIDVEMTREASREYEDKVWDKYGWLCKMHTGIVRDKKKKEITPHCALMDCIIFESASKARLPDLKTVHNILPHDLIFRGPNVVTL

As to `CC(=O)N/N=C/c1ccc([N+](=O)[O-])o1`, the Potency result is “inactive”.
Consider `NC1CCN(c2nc3c(cc2F)c(=O)c(C(=O)O)cn3-c2ccc(F)cc2F)C1` (stereo not drawn), for which the Potency result was “inactive”.
With `Cc1oc(=O)oc1CN1CCN(c2cc3c(cc2F)c(=O)c(C(=O)O)c2n3C(C)S2)CC1` (stereo not drawn) the entry was “inactive”; with `Nc1ccc(S(=O)(=O)Nc2ccnn2-c2ccccc2)cc1`, “inactive”; with `O=C(O)Cc1ccc(-c2ccccc2)cc1`, “inactive”.
With `COc1cc2c3cc1Oc1cc(ccc1O)C[C@@H]1c4c(cc(OC)c(O)c4Oc4ccc(cc4)C[C@@H]3N(C)CC2)CC[N+]1(C)C`, the Potency result was “inactive”.
As for `COCCOC(=O)C1=C(C)NC(C)=C(C(=O)OC(C)C)C1c1cccc([N+](=O)[O-])c1` (stereo not drawn), the entry is “inactive”; as for `CC(=O)Nc1ccccc1`, “inactive”.
With `CC(C)(Oc1ccc(Cl)cc1)C(=O)OCCCOC(=O)C(C)(C)Oc1ccc(Cl)cc1` the entry was “inactive”; with `CC(=O)N[C@@H](CCC(=O)O)C(=O)O`, “inactive”; with `COc1ccc2cc1Oc1cc3c(cc1OC)CC[N+](C)(C)[C@H]3Cc1ccc(cc1)Oc1c(OC)c(OC)cc3c1[C@@H](C2)[N+](C)(C)CC3`, “inactive”.
For `Clc1ccc2c(c1)Nc1ccccc1S2`, the Potency result is “inactive”.
As for `O=C(O)CCCC[P+](c1ccccc1)(c1ccccc1)c1ccccc1`, the entry is “inactive”; as for `Cc1nc(-c2ccc(Cl)cc2)oc1COC(C)(C)C(=O)O`, “inactive”; as for `Nc1c(I)cc(I)c(C(=O)N(CCC(=O)O)c2ccccc2)c1I`, “inactive”.
With `O=C(O)Cc1cccc2ccccc12` the entry was “inactive”.
With `COC(=O)[C@@H]1[C@H]2C[C@H]3c4[nH]c5ccccc5c4CCN3C[C@@H]2CC[C@@H]1O` the entry was “inactive”.
Turning to `O=C(CO)[C@@H](O)[C@H](O)[C@@H](O)CO`, the Potency result was “inactive”.
As for `CCCCCCn1c(=O)c2c(ncn2C)n(C)c1=O`, the entry is “inactive”; as for `OCCN1CCN(CC/C=C2/c3ccccc3Sc3ccc(C(F)(F)F)cc32)CC1`, “inactive”; as for `CC(=O)O[C@@H]1CC2C3CCc4cc(OC(=O)c5ccccc5)ccc4C3CCC2(C)[C@H]1OC(C)=O` (stereo partly drawn), “inactive”.
With `Cc1ccsc1/C=C/C1=NCCCN1C` the entry was “inactive”.
`COc1cccc2c1C(=O)c1c(O)c3c(c(O)c1C2=O)C[C@@](O)(C(=O)CO)C[C@@H]3O[C@H]1C[C@H](N)[C@@H](O)[C@H](C)O1`: the Potency is 1.37 µM (active).
With `Cc1ncc([N+](=O)[O-])n1CC(O)CCl` (stereo not drawn) the entry was “inactive”; with `CCCCCCCC/C=C/C(=O)O`, “inactive”; with `FC(F)(F)c1ccccc1-n1ccnc1`, “inactive”.
For the compound `CNC[C@H](O)[C@@H](O)[C@H](O)[C@H](O)CO`, the Potency result was “inactive”.
With `COC(=O)c1cc(Cl)ccc1NS(=O)(=O)C(F)(F)F` the entry was “inactive”; with `CN1C(CSCC(F)(F)F)Nc2cc(Cl)c(S(N)(=O)=O)cc2S1(=O)=O` (stereo not drawn), “inactive”; with `O=C(O)CCCCC(=O)O`, “inactive”.
With `O=C(CCN1CCC(c2ccccc2)C1)c1ccc2c(c1)OCCO2` (stereo not drawn) the entry was “inactive”.
With `CC(CCc1ccccc1)NCC(O)c1ccc(O)c(C(N)=O)c1` (stereo not drawn), the Potency result is “inactive”.
Regarding `CN1[C@@H]2CCC[C@@H]1CC(NC(=O)c1nn(C)c3ccccc13)C2` (stereo partly drawn), the Potency entry was “inactive”.
As for `C[C@H](CS)C(=O)N1CCC[C@H]1C(=O)O`, the entry is “inactive”; as for `Cc1nnc(C(C)C)n1C1C[C@H]2CC[C@@H](C1)N2CC[C@H](NC(=O)C1CCC(F)(F)CC1)c1ccccc1` (stereo partly drawn), “inactive”.
Turning to `CNCCCCOc1ccccc1Cc1ccccc1`, the Potency result was “inactive”.
Regarding `Cc1cc2c(cc1S(N)(=O)=O)S(=O)(=O)CCC2`, the Potency entry is “inactive”.
For the compound `C[C@]12C=CC(=O)C=C1CC[C@@H]1[C@@H]2[C@@H](O)C[C@@]2(C)[C@H]1CC[C@]2(O)C(=O)CO`, the Potency entry is “inactive”.
With `COc1cc(C)c(Cc2cnc(N)nc2N)cc1OC` the entry was “inactive”; with `COC(=O)/C=C(/C)N`, “inactive”.
On to `CCCCC(=O)OCC(=O)[C@H]1[C@H](C)C[C@H]2[C@@H]3C[C@H](F)C4=CC(=O)C=C[C@]4(C)[C@@]3(F)[C@@H](O)C[C@@]21C`, for which the Potency entry is “inactive”.
As for `Cc1oc(=O)oc1COC(=O)[C@@H]1N2C(=O)[C@@H](NC(=O)[C@H](N)c3ccccc3)[C@H]2SC1(C)C`, the entry is “inactive”; as for `COc1ccc(C(=O)NCc2ccc(OCCN(C)C)cc2)cc1OC`, “inactive”; as for `CN=C(NC#N)Nc1ccc(C2=NNC(=O)CC2C)cc1` (stereo not drawn), “inactive”.
With `CCCCCCCCCCC[C@@H](C[C@@H]1OC(=O)[C@H]1CCCCCC)OC(=O)[C@H](CC(C)C)NC=O`, the Potency result was “inactive”.
For the compound `OC[C@@H](O)[C@@H](O[C@@H]1O[C@H](CO)[C@H](O)[C@H](O)[C@H]1O)[C@H](O)[C@@H](O)CO`, the Potency entry was “inactive”.
For `Cc1onc(-c2c(Cl)cccc2Cl)c1C(=O)Cl`, the Potency entry was “inactive”.
Consider `CCCCCCCCCCCCCCCCCCN(C)C`, for which the Potency entry was “inactive”.
On to `NC(=O)NC1N=C([O][Al])NC1=O` (stereo not drawn), for which the Potency result was “inactive”.
With `CC(=O)N1CCN(c2ccc(OC[C@H]3CO[C@](Cn4ccnc4)(c4ccc(Cl)cc4Cl)O3)cc2)CC1`, the Potency entry is “inactive”.
As for `CC1(C)O[C@@H]2C[C@H]3[C@@H]4CCC5=CC(=O)C=C[C@]5(C)[C@@H]4[C@@H](O)C[C@]3(C)[C@]2(C(=O)CO)O1`, the entry is “inactive”; as for `Clc1cccc(C(c2ccc3nc[nH]c3c2)n2ccnc2)c1` (stereo not drawn), “inactive”.
With `Nc1ccc([N+](=O)[O-])c(C(F)(F)F)c1` the entry was “inactive”; with `COc1c2occc2c(OC)c2c(=O)cc(C)oc12`, “inactive”.
As for `OCCc1ccccc1`, the entry is “inactive”; as for `CC(=O)N(CC(O)CO)c1c(I)c(C(=O)NCC(O)CO)c(I)c(C(=O)NCC(O)CO)c1I` (stereo not drawn), “inactive”; as for `CNC(=O)c1c(I)c(NC(C)=O)c(I)c(C(=O)O)c1I`, “inactive”.
For the compound `Nc1ncnc2c1ncn2Cc1c(F)cccc1Cl`, the Potency entry is “inactive”.
